Records with an inconclusive call do not appear. Some compounds were tested as several samples or in several runs, with calls that do not always agree. Activity calls are given as the source filed them. How the source made its calls: active means hit-call score of the fitted dose curve at least 0.9, where 1 is the maximum; inconclusive means response in the unintended direction; inactive means score below 0.9.
Assay: ACEA_AR_agonist_AUC_viability: ACEA Biosciences xCELLigence Real-Time Cell Analysis on Androgen Receptor Agonism for Viability (AID 2283775);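 on AC50: viability read 80 hours after compound addition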
Protocol: ACEA_AR_agonist is a cell-based, single-readout assay that uses 22Rv1, a human prostate cancer cell line, with measurements taken at 80 hours after chemical dosing in a 384-well plate, although TO5 and TO6 (mc0.srcf) used a 96-well plate. Differences in plate size can be ignored given data normalization.ACEA_AR_80hr is one of two assay component(s) measured or calculated from the ACEA_AR assay. It is designed to make measurements of real-time cell-growth kinetics, a form of growth reporter, as detected with electrical impedance signals by Real-Time Cell Electrode Sensor (RT-CES) technology.Data from the assay component ACEA_AR_AUC_viability was analyzed in the positive analysis fitting direction relative to DMSO as the negative control and baseline of activity. Using a type of growth reporter, loss-of-signal activity can be used to understand changes in the viability. Furthermore, this assay endpoint can be referred to as a secondary readout, because this assay has produced multiple assay endpoints where this one serves a viability function. To generalize the intended target to other relatable targets, this assay endpoint is annotated to the cell cycle intended target family, where the subfamily is cytotoxicity.
The xCELLigence system Multi-E-Plate stations were used to measure the time-dependent response to chemicals. Each compound was tested in an eight-point, 1:4 serial dilution series starting at a maximum final concentration of 100 uM. A maximum starting concentration of 0.5% DMSO was present in the 100 uM chemical samples and was diluted along with the test article dilution series. The screen was performed in biological duplicate using two separate, 96-well, E-Plates 96 for each dilution series (n = 2). Positive controls (MG132 and testosterone) and a negative control (assay media) were tested in quadruplicate on each testing plate. Then, 0.5% and 0.125% DMSO were tested in duplicates in each plate to serve as solvent controls for the 2 highest concentrations of testing compounds: 100 uM and 25 uM. Reference compounds were tested with 8 concentrations with 1:5 serial dilutions. All screening was carried out by ACEA Biosciences, Inc. (San Diego, CA). 22Rv1 cells purchased from ATCC were maintained in media supplemented with 10% fetal bovine serum (FBS). Before screening, 22Rv1 cells were preconditioned in assay medium. Cells were then detached and seeded in E-Plates 96 in assay medium. After overnight monitoring of growth once every hour, compounds were added to […] cells and remained in the medium until the end of the experiment. Cellular responses were then recorded once every 5 min for the first 5 h, and once every hour for an additional 100 h.

SMILES | AC50 | outcome
CCOC1Oc2ccc(OS(C)(=O)=O)cc2C1(C)C (configuration not stated) | 25.7 µM (active) | –
C#CCN1C(=O)COc2cc(F)c(N3C(=O)C4=C(CCCC4)C3=O)cc21 | 50 µM (active) | –
N#CN | – | inactive
O=C(NC(=O)c1c(F)cccc1F)Nc1ccc(OC(F)(F)C(F)OC(F)(F)F)c(Cl)c1 (configuration not stated) | – | inactive
CCCN(CCOc1c(Cl)cc(Cl)cc1Cl)C(=O)n1ccnc1 | 37.3 µM (active) | –
CCC(C)(NC(=O)c1cc(Cl)c(C)c(Cl)c1)C(=O)CCl (configuration not stated) | 26.5 µM (active) | –
CC1(C)C(C=C(Cl)Cl)C1C(=O)OC(C#N)c1ccc(F)c(Oc2ccccc2)c1 (configuration not stated) | 67.2 µM (active) | –
O=S(=O)(O)C(F)(F)C(F)(F)C(F)(F)C(F)(F)C(F)(F)C(F)(F)C(F)(F)C(F)(F)F | 50 µM (active) | inactive
CCN(CC)C(=O)SCc1ccc(Cl)cc1 | 62.2 µM (active) | –
O=C1c2ccccc2C(=O)N1SC(Cl)(Cl)Cl | 8.53 µM (active) | –
CN1CSC(=S)N(C)C1 | 50 µM (active) | –
O=C(O)CCCOc1ccc(Cl)cc1Cl | – | inactive
C[C@H]1[C@H](c2ccc(Cl)cc2)SC(=O)N1C(=O)NC1CCCCC1 | 73 µM (active) | –
CC(C)OC(=O)Nc1cccc(Cl)c1 | 86.1 µM (active) | –
Oc1ccc(Cl)cc1Cc1ccccc1 | 18.2 µM (active) | –
Oc1cc(Cl)ccc1Oc1ccc(Cl)cc1Cl | 17.3 µM (active) | –
CC(C)(C)C(O)C(Oc1ccc(Cl)cc1)n1cncn1 (configuration not stated) | – | inactive
O=C(Nc1ccccc1)Nc1cnns1 | 28.6 µM (active) | –

SMILES | AC50 | outcome
ClC1C(Cl)C(Cl)C(Cl)C(Cl)C1Cl (configuration not stated) | – | inactive
COc1nn(CSP(=S)(OC)OC)c(=O)s1 | 78.7 µM (active) | –
CNC(=O)Oc1cccc(N=CN(C)C)c1 | – | inactive
COP(=S)(OC)Oc1ccc(SC)c(C)c1 | – | inactive
CCOCN(C(=O)CCl)c1c(C)cccc1CC | 50 µM (active) | –
CCC(C)(C)C(=O)OC1=C(c2ccc(Cl)cc2Cl)C(=O)OC12CCCCC2 | 81.9 µM (active) | –
O=S1OCC2C(CO1)C1(Cl)C(Cl)=C(Cl)C2(Cl)C1(Cl)Cl (configuration not stated) | 23.1 µM (active) | –
CC1(c2ccc(Oc3ccccc3)cc2)OC(=O)N(Nc2ccccc2)C1=O (configuration not stated) | 1.01 µM (active) | –
O=[N+]([O-])/N=C1\NCCN1Cc1ccc(Cl)nc1 | – | inactive
O=[N+]([O-])c1c(Cl)c(Cl)c(Cl)c(Cl)c1Cl | 58.6 µM (active) | –
CCCN(CCC)c1c([N+](=O)[O-])cc(C(F)(F)F)cc1[N+](=O)[O-] | 80.7 µM (active) | –
Cc1[nH]c(=O)n(C(C)(C)C)c(=O)c1Cl | – | inactive
CC(C)N(C(=O)COc1nnc(C(F)(F)F)s1)c1ccc(F)cc1 | 21.4 µM (active) | –
CC[C@H](C)[C@H]1O[C@]2(C=C[C@@H]1C)C[C@@H]1C[C@@H](C/C=C(\C)[C@@H](O[C@H]3C[C@H](OC)[C@@H](O[C@H]4C[C@H](OC)[C@@H](O)[C@H](C)O4)[C@H](C)O3)[C@@H](C)/C=C/C=C3\CO[C@@H]4[C@H](O)C(C)=C[C@@H](C(=O)O1)[C@]34O)O2 (tested in a mixture with another compound) | 4.08 µM (active) | –
O=C(O)C(F)(F)C(F)(F)C(F)(F)C(F)(F)C(F)(F)C(F)(F)C(F)(F)F | – | inactive
O=C(O)COc1ccc(Cl)cc1Cl | – | inactive
CCC(C)Nc1c([N+](=O)[O-])cc(C(C)(C)C)cc1[N+](=O)[O-] (configuration not stated) | – | inactive
CCc1ccc(C(=O)NN(C(=O)c2cc(C)cc(C)c2)C(C)(C)C)cc1 | 50 µM (active) | –
